Experimental data: PubChem BioAssay AID1712 (National Center for Advancing Translational Sciences (NCATS), 2009)
Inconclusive results are not listed. The call rests on the fitted dose curve; in most records, active means well fitted curve in the direction sought with a large enough effect; inconclusive means small, poorly fitted or top-dose-only effect, or effect the other way, or another doubt; inactive means no such curve, though single readings can be large or run the other way.

Biological target: Amyloid-beta precursor protein (Homo sapiens) (UniProt P05067)
Sequence (P05067 whole entry, looked up, the tested form may be a part): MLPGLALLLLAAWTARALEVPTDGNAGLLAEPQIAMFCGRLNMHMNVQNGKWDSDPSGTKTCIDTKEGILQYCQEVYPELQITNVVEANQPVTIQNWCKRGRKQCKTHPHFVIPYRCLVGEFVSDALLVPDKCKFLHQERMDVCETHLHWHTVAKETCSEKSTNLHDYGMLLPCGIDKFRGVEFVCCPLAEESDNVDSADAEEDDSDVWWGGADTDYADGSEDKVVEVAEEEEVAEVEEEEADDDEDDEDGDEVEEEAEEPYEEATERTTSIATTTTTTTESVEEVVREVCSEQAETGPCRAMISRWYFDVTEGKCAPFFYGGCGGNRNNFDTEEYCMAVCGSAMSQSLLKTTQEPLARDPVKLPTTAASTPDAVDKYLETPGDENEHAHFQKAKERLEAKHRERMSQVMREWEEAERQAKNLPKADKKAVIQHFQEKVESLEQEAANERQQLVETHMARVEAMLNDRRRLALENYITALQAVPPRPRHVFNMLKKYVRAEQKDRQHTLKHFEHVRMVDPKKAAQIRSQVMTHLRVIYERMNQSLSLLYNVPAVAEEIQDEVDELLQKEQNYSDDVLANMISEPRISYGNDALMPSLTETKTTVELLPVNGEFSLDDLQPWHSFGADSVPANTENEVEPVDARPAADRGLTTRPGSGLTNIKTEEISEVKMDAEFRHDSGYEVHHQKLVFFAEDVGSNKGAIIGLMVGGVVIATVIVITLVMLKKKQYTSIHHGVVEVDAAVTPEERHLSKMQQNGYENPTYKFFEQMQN
Test: Assay for Inhibitors of the fibrillization of the Beta-Amyloid Protein Fragment, A-beta 1-42
Conditions: A-beta 1-42 fibrillization, ThT fluorescence, 4 h; series mostly up to 80 µM; activity, positive = inhibition: at the top concentration
Description: NIH Molecular Libraries Probe Production Network [MLPCN] NIH Chemical Genomics Center [NCGC] MLPCN Grant: X01 MH083262-01 Assay Provider: Carlo Ballatore, University of Pennsylvania NCGC Assay Overview: The microtubule-associated protein tau is an abundant protein in the axons of neurons that stabilizes microtubules. With its ability to modulate microtubule dynamics, tau contributes directly or indirectly, to key structural and regulatory cellular functions. Particularly important is the influence tau exerts on axonal transport, which allows signaling molecules, trophic factors and other essential cellular constituents to travel along the axons. Under pathological conditions, tau becomes sequestered into insoluble aggregates called neurofibrillary tangles. This phenomenon is believed to have pathological consequences by promoting axonal transport deficits that ultimately lead to synaptic dysfunction and neuronal loss. Beta-amyloid protein undergoes a similar type of aggregation as tau and is implicated in the pathology of Alzheimer's disease. To examine the selectivity of tau fibrillization inhibitors, compounds were tested in an in vitro assay for fibrillization of the beta-amyloid fragment, A-beta 1-42. Crystal, A. S., Giasson, B. I., Crowe, A., Kung, M. P., Zhuang, Z. P., Trojanowski, J. Q., and Lee, V. M. Y. (2003) Journal of Neurochemistry 86, 1359-1368.
NCGC Assay Protocol Summary: Synthetic A-beta 1-42 aliquots were reconstituted to 2 mg/ml in DMSO and then diluted to 15 uM in 25 mM Tris, pH 7.0 buffer to which test compound was added at 50 uM final concentration, or at several concentrations ranging from 0.16-40 uM. The reaction mixtures were dispensed at 25 ul/well into a 384-well plate and then incubated at 37 C for 4 hrs. Upon completion of the reaction, 25 ul of 25 uM ThT was added to each well followed by ThT fluorescence readings as described above for K18PL.

activity, positive = inhibition, inactive:
O=S(=O)(c1ccc2c(c1)OCCO2)N1CCN(c2nc(-c3ccccc3)nc3ccccc23)CC1 -8.26%
Cc1ccc(S(=O)(=O)N2CCN(c3nc(-c4ccccc4)nc4ccccc34)CC2)cc1 -11.6%
CCOC(=O)c1nn(-c2ccc(C)c(C)c2)c(=O)c2c(N)scc12 -17.1%
CCOC(=O)c1nn(-c2ccccc2F)c(=O)c2c(N)scc12 5.98%
Nc1scc2c(CO)nn(-c3ccccc3)c(=O)c12 -12.8%
Nc1scc2c(C(=O)N3CCOCC3)nn(-c3ccccc3)c(=O)c12 5.25%
NC(=O)c1nn(-c2ccccc2)c(=O)c2c(N)scc12 -7.43%
CC(=O)Nc1sc(C)c2cnn(-c3ccccc3)c(=O)c12 27.7%
CCOC(=O)c1ccc(-n2nc(C(=O)OCC)c3csc(N)c3c2=O)cc1 -0.14%
CCOC(=O)c1nn(-c2ccccc2)c(=O)c2c(N)scc12 2.97%
COc1ccc(-n2nc(C(=O)O)c3csc(N)c3c2=O)cc1 7.71%
COc1ccc(NC(=O)CSc2nnc(CCC(=O)Nc3ccc(C)c(Cl)c3)n2C)cc1 -21.2%
Nc1nn(-c2ccccc2)c(=O)c2c(N)scc12 -16.8%
